# Tau fibril ThT: blocks human tau fibril formation measured by thioflavin T | 270,000 compounds, 2.1% hits | Potency, µM (titrated, usually from 57.4 µM), for the others: at the highest dose activity, negative = inhibition, most hits filed as inhibitors | recombinant tau K18 P301L, heparin-induced fibrillization, ThT fluorescence; also: nearly all actives have a fitted effect of over 55% in size
# Target sequence (P10636 561-689 P618L limits assumed): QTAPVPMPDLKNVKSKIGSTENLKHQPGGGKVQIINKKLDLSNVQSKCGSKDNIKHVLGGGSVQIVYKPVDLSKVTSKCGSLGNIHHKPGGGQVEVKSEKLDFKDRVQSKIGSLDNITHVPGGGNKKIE
#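 Tau K18 P301L fragment (15 uM unlabeled plus 0.24 uM Alexa 594-labeled) in 100 mM sodium acetate pH 7 with compound, fibrillization induced by 20 uM heparin for 6 hr at 37 C. Thioflavin T (30 uM) added, fluorescence read after 1 hr (ex 450, em 510 nm).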
# NPSR antag: antagonists of human neuropeptide S receptor cAMP signaling. 220,000 compounds, 1% hits. Potency, µM (top dose mostly 38.3 µM), for the others: top-dose activity change, negative = inhibition, most hits filed as inhibitors. Q6W5P4. CHO-NPSR cells, cAMP TR-FRET, antagonist mode; also: nearly all actives have a fitted effect of over 50% in size
# Target sequence (Q6W5P4 whole entry, looked up): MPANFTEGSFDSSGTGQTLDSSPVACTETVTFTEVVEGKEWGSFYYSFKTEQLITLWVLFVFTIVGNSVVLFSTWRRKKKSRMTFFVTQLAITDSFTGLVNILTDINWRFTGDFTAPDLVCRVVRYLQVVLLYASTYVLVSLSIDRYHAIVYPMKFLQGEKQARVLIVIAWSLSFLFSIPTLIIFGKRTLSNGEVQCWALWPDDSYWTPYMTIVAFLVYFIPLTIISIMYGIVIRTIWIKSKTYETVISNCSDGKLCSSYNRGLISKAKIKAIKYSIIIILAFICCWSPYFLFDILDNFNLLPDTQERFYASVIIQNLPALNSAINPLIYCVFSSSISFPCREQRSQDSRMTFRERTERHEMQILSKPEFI
# Tau FP inhib: blocks human tau fibril formation measured by polarization; 280,000 compounds, 0.39% hits; Potency, µM (titrated, usually from 57.7 µM), for inactives: at the highest dose activity, negative = inhibition, most hits filed as inhibitors; AID 1468; P10636; K18 P301L tau heparin fibrillization, Alexa594 FP, 6 h; also: nearly all actives have a fitted effect of over 55% in size
#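 Quantitative HTS format: compounds meet 15 uM recombinant K18 P301L tau and Alexa 594-tau tracer in 100 mM sodium acetate pH 7; 20 uM heparin triggers fibrillization at 37 C over 6 hr; FP gives the signal.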
# Tau fluor counter: counter-screen for tau fibril formation inhibitors. tau K18 P301L (four-repeat tau fragment) Alexa594 fluorescence, heparin fibrillization. Potency, µM (top dose mostly 57.7 µM), for inactives: at the top dose activity change, negative = decrease. 280,000 compounds, 0.93% hits; also: nearly all actives have a fitted effect of over 55% in size
#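 Human K18 P301L tau (15 uM unlabeled plus 0.24 uM Alexa 594-labeled, final) in 100 mM sodium acetate pH 7 was mixed with compound and 20 uM heparin and incubated 6 hr at 37 C.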
# HPGD inh: inhibitors of human 15-hydroxyprostaglandin dehydrogenase (HPGD); Potency, µM, for the others: at the highest dose activity change, negative = inhibition, hits mostly inhibitors; purified HPGD, NADH fluorescence kinetic, PGE2 substrate; 150,000 compounds, 4.3% hits; P15428; active = well fitted inhibition curve with a large enough effect, not every such curve was filed as active; inconclusive = small, poorly fitted or top-dose-only effect, or another doubt; inactive = no such curve, though single readings can be large or run the other way
# Target sequence (P15428 whole entry, looked up): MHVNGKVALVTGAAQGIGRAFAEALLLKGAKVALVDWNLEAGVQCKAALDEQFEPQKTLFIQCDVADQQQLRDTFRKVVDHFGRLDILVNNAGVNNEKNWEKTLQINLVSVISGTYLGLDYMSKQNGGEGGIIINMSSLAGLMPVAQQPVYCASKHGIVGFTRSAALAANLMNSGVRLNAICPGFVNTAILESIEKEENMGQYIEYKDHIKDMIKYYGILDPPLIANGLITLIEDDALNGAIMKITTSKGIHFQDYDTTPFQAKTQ
#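 NADH formation kinetics: reaction with 30 uM PGE2 and 1 mM NAD+ (final), 20 nM enzyme, Tris-HCl pH 8 with Tween 20, after 15 min compound preincubation at room temperature. Fluorescence change, last versus first of five reads.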
# ALDH1A1 inh: inhibitors of human aldehyde dehydrogenase 1A1. Potency, µM (series often up to 75.3 µM), inactives show at the top dose activity, negative = inhibition, most hits filed as inhibitors. Purified ALDH1A1, NADH fluorescence, propionaldehyde substrate. P00352. 220,000 compounds, 7.3% hits; active = well fitted inhibition curve with a large enough effect, not every such curve was filed as active; inconclusive = small, poorly fitted or top-dose-only effect, or another doubt; inactive = no such curve, though single readings can be large or run the other way;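 also: plate controls were no enzyme wells and a reference inhibitor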
# * hit, by the source's call; ? = inconclusive; nt = no result given; [ ] = another dose, or the depositor's remark. Most compounds without a hit are left out; they make up all but 9.5% or so of the library. Unless noted, calls follow the shape of the dose curve; as a rule, active = well fitted curve in the direction sought with a large enough effect; inconclusive = small, poorly fitted or top-dose-only effect, or another doubt; inactive = no such curve, though single readings can be large; an effect the other way counts as inactive or inconclusive. Unless noted, % is scaled to controls: 0 for no effect and ±100 for the full control effect; potency is read from the fitted curve at half-maximal effect.
SMILES,Tau fibril ThT,NPSR antag,Tau FP inhib,Tau fluor counter,HPGD inh,ALDH1A1 inh
Cc1cc(C)c(NC(=S)NC(=O)c2ccc(-c3ccccc3)cc2)c(C)c1,-9.4%,-6.5%[46.1 µM],-3.9%,-9.5%,-7.7%,10µM*
COC(=O)c1cc(NC(=O)CSC2=NCCS2)cc(C(=O)OC)c1,-12.7%,-14.0%,-0.8%,-10.4%,nt,12.6µM*
CC(=O)Nc1ccc(NC(=O)CSc2ccc(-c3cccs3)nn2)cc1,-15.2%,-11.0%,?,-6.0%,nt,-12.4%
Cc1ccc(NS(=O)(=O)c2ccc(Br)s2)nc1,28.2µM*,19.0%,?,-15.5%,nt,?
CC(=Nc1ccccc1)C1=C(O)CSC1=O,?,-12.0%[46.1 µM],-11.0%,-21.5%,-17.7%,25.1µM*
CC(C)C1Oc2ccccc2N(CC(=O)NCCCN2C(C)CCCC2C)C1=O (stereo not given),2.3%,-10.6%[46.1 µM],5.6%,-3.9%,-12.1%,6.8%
N[C@H](CO)C(=O)NCC(=O)O,nt,nt,nt,nt,-2.9%,-4.8%[13.5 µM]
COc1cc(C(c2sc3nc(C)nn3c2O)N2CCC3(CC2)OCCO3)cc(OC)c1OC (stereo not given),2.5%,4.3%[46.1 µM],9.1%,-2.0%,-6.1%,17.8µM*
CCN1C(=O)/C(=C/c2c(C)nn(C)c2C)SC1=S,?,1.1%[46.1 µM],-14.3%,-21.1%,-26.8%,1.41µM*
CCCCn1c(=O)c2oc3ccccc3c2n(Cc2cccc(C)c2)c1=O,9.0%,nt,-1.9%,-2.9%,nt,nt
COc1cc(CNn2c(C)n[nH]c2=S)cc(Cl)c1OCc1ccc(F)cc1,?,-21.6%[46.1 µM],1.4%,?,12.6µM*,-0.6%
Cc1ccc(C)c(NC(=O)c2sc(Cl)nc2C)c1,6.0%,-6.4%,0.2%,6.1%,-13.2%,-9.2%
O=c1c(-c2cccc(F)c2)nc2cncnc2n1Cc1ccccc1,nt,nt,nt,nt,-19.2%,-3.2%
CC1=C(C(=O)NCCc2ccc(Cl)cc2)C2(CCCCC2)OC1=O,9.0%,nt,-0.5%,-1.4%,nt,nt
O=C(CCCCn1c(=O)[nH]c2ccsc2c1=O)NCC1CCCO1 (stereo not given),5.3%,0.3%[46.1 µM],3.8%,4.5%,25.1µM*,-0.9%
CCCN1CNC(=S)N(CC2CCCO2)C1 (stereo not given),4.3%,19.3%,2.2%,4.9%,-7.6%,-0.9%
NC(=O)c1c(NC(=S)Nc2ccc(F)cc2)sc2c1CCCC2,?,8.2%,0.7%,?,nt,10µM*
Cc1ccc(NC(=O)COC(=O)/C=C/c2cccs2)cc1,2.7%,17.4%,-7.0%,6.3%,28.2µM*,11.2%
CCn1c(SCC(=O)NCc2ccccc2)nc2nc3c(cc2c1=O)CCCC3,-6.1%,-30.2%,0.2%,-1.8%,nt,-16.1%
O=C(NC(=S)Nc1cccc2ncccc12)c1ccccc1,-7.3%,-21.9%,0.0%,-2.5%,nt,14.1µM*
COc1cc(-c2ccccc2)nc2ccccc12,1.1%,-4.1%[46.1 µM],11.1%,-6.6%,28.2µM*,-0.6%
COc1ccc(N=C/C=C2\C=C(c3ccccc3)OC(C)(C)O2)cc1,?,-19.5%[46.1 µM],4.0%,-16.0%,-28.7%,2.24µM*
Oc1ccc(N=Nc2nc(-c3ccccc3)c(-c3ccccc3)[nH]2)cc1,4.47µM*,?,?,11.2µM*[quencher],-6.4%,-1.6%
CNC(=O)C1CCC(Cn2c(=O)c3sccc3n(CC(=O)Nc3cc(F)ccc3F)c2=O)CC1 (stereo not given),1.9%,nt,4.6%,-6.1%,nt,nt
Cn1c(N/N=C/c2c[nH]c3ccccc23)nc2ccccc21,4.47µM*,-15.8%[46.1 µM],5.7%,15.8µM*[quencher],?,15.8µM*
SMILES,Tau fibril ThT,NPSR antag,Tau FP inhib,Tau fluor counter,HPGD inh,ALDH1A1 inh
COc1ccc(N2C(=O)/C(=C/c3ccc([N+](=O)[O-])cc3)C=C2c2ccccc2)cc1,?,-13.1%[46.1 µM],1.2%,-27.4%,-3.0%,?
COC(=O)[C@@]1(Cc2ccccc2)[C@H]2c3cc(C(=O)N4CCCC4)n(CC4CC4)c3C[C@H]2CN1C(=O)c1ccccc1,?,nt,-8.3%,-8.3%,-9.7%,-1.9%
CC1CCCC(C)N1C(=O)CSCc1ccc(Cl)cc1 (stereo not given),-16.3%,-16.1%[46.1 µM],-0.1%,-6.1%,-15.6%,22.4µM*
Cc1cc(-c2nc(C)c(C(=O)NNS(=O)(=O)c3ccc(Cl)cc3Cl)s2)no1,-17.5%,21.3%,-6.6%,-20.4%,nt,?
O=C1/C(=C/c2ccc([N+](=O)[O-])cc2)C=C(c2ccccc2)N1c1ccc(O)cc1,5.62µM*,12.6µM*,-4.6%,11.2µM*[quencher],-13.7%,?
CCOC(=O)C1=C(C)NC(C)=C(C(=O)OCC)C1c1cn(-c2ccccc2)nc1-c1ccco1,7.9%,-16.0%[46.1 µM],3.9%,4.0%,15.3%,?
O=C(c1ccco1)N1CCN(C(=O)N2CCOCC2)CC1,-17.2%,-2.3%[46.1 µM],-3.9%,-14.0%,-10.8%,31.6µM*
COc1ccc(CCNC(C)=O)cc1,-5.9%,-6.4%[46.1 µM],-0.2%,-2.0%,-3.5%,7.8%
COc1cc(/C=N/N(C)C)cc(Br)c1O,-19.3%,-3.8%,6.2%,-9.1%,nt,nt
CCCOC(=O)c1ccc(Oc2cn[nH]c2-c2ccc(OC)cc2O)cc1,?,?,?,11.2µM*[quencher],-15.3%,-1.4%
Clc1ccccc1OCc1nn2c(-c3ccncc3)nnc2s1,-4.7%,7.6%[46.1 µM],-4.9%,-3.0%,3.98µM*,?
O=C1CCN(S(=O)(=O)c2ccc(Br)cc2)CCN1,-4.4%,5.8%,1.9%,1.3%,nt,8.3%
COc1ccc(C(=O)N2CCC[C@@]3(CCN(C)C3)C2)cc1,nt,nt,nt,nt,-12.5%,-7.6%
O=C(c1ccccc1)N1CCN(C(=O)c2ccccc2)CC1,-6.6%,-3.9%[46.1 µM],-8.4%,-8.2%,0.1%,1.4%
O=[N+]([O-])c1ccc(O)c(/C=N/n2cnc3ccccc32)c1,?,-17.9%[46.1 µM],5.3%,-18.9%,14.1µM*,?
CC(C)(C)c1ccc(C(=O)NCC(=O)OCC(=O)Nc2ccccc2[N+](=O)[O-])cc1,9.4%,-3.1%,-1.7%,0.9%,-10.7%,6.31µM*
COc1ccc(OC)c(NC(=O)c2cnc(Nc3ccccc3OC)c3ccccc23)c1,-10.8%,-15.7%,-3.0%,?,?,?
O=C(Nc1ccc(F)cc1F)Nc1ccc(F)cc1F,-0.9%,-2.5%,-5.4%,-3.5%,nt,2.2%
CCN(CC)C(=O)c1cc2cc([N+](=O)[O-])ccc2s1,-7.0%,-8.8%[46.1 µM],-1.3%,-3.7%,28.2µM*,-5.4%
O=C(Nc1sc2c(c1C(=O)N1CCOCC1)CCCCC2)c1cccnc1,1.4%,5.8%,-2.1%,-1.9%,nt,22.4µM*
Cc1ccc(-n2c(SCC(=O)NCc3ccco3)nc3nc4c(cc3c2=O)COC(C)(C)C4)cc1,?,-8.9%[46.1 µM],?,-9.1%,nt,0.794µM*
